Bioassay records deposited in PubChem BioAssay by National Center for Advancing Translational Sciences (NCATS).
Most compounds without a hit are left out; they make up all but 8.3% or so of the library.
Chronic BCR inh: blocks chronic active B-cell receptor signaling; Potency, µM (top dose mostly 46.1 µM), without a hit: top-dose activity change, negative = inhibition, actives largely listed as inhibitors; 340,000 compounds, 0.05% hits; ABC-DLBCL IkBa-CBG/CBR reporter, luminescence ratio, 4 h; active means well fitted inhibition curve with a large enough effect in the signal ratio, with a control signal flat, not every such curve was filed as active; inconclusive means small, poorly fitted or top-dose-only effect, or effect the other way, or a change in a side signal; the % refers to the signal ratio;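 further: potency means the concentration at half of the fitted maximal effect; plate controls were basal doxycycline-induced cells for no effect and cells given 10 µM MG132 for full effect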
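Concentration-response series (up to 46 uM) were applied to TMD8 dual-reporter cells for 4 h at 37C with doxycycline. Green/red ratio, after filter-overlap correction, defined %Activity; red signal alone was normalised to basal cells and zero luminescence.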
RORg inh: blocks mouse ROR gamma transcriptional activity; 310,000 compounds, 5.4% hits; P51450; Potency, µM (highest dose often 53.6 µM), for the others: top-dose activity change, negative = inhibition, hits mostly inhibitors; Drosophila S2 Gal4-RORgamma UAS-luciferase reporter, 20 h; further: potency means the concentration at half of the fitted maximal effect; on the % scale 0 is the no-effect control and ±100 the full control effect; nearly all actives have a fitted effect of over 60% in size
Target sequence (P51450 whole entry, looked up, the tested form may be a part): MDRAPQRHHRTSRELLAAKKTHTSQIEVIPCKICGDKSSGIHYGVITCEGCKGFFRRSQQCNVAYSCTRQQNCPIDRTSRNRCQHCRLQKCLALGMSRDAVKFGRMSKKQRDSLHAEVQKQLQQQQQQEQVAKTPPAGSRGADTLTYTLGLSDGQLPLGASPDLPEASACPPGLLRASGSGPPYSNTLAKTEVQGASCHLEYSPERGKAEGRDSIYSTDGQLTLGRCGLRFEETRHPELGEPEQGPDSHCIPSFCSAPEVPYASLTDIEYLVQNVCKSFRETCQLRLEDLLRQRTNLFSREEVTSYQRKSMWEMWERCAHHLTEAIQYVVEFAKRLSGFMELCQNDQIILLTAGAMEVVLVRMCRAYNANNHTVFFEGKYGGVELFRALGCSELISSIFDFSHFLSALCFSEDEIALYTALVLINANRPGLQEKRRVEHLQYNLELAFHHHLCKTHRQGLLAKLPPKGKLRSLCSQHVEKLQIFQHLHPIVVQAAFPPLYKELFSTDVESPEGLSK
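Stably transfected Drosophila Schneider cells are the test system, with ROR gamma fused to Gal4 and luciferase under UAS control; luminescence is read after 20 hr of 700 uM copper sulfate induction at ambient temperature.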
VP16 counter: inhibits Gal4-VP16 luciferase reporter, ROR gamma counter-screen | Drosophila S2 Gal4-VP16 UAS-luciferase, luminescence, 20 h | Potency, µM (doses to about 53.6 µM), for inactives: at the top dose activity, negative = inhibition, usual class: inhibitors | 310,000 compounds, 3.5% hits | AID 2546;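 further: Gal4-VP16 expression switched on by copper sulfate through the metallothionein promoter; potency means the concentration at half of the fitted maximal effect; on the % scale 0 is the no-effect control and ±100 the full control effect; nearly all actives have a fitted effect of over 50% in size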
Giardia killer: Giardia lamblia killing; AID 540267; 340,000 compounds, 0.15% hits; Giardia lamblia trophozoite viability; activity change, % at 7.66 µM, hits read low; in the data active means activity change below about -80%; inconclusive means between about -30% and that limit;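 further: parasites exposed to compound for two days anaerobically before the ATP read; on the % scale 0 is the no-effect control and ±100 the full control effect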
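Each well holds 100 Giardia trophozoites and compound. After two days (48 hrs) at 37 deg C in anaerobic conditions, ATP is quantified by luminescence.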
SW480 rerep: DNA re-replication induction in SW480 cells. SW480 DNA re-replication, Hoechst DNA content imaging, 48 h. Potency, µM (series often up to 46.1 µM), without a hit: top-dose re-replication activation, usual class: activators. 340,000 compounds, 1.8% hits; further: potency means the concentration at half of the fitted maximal effect; % of control where 0% means no effect; nearly all actives have a fitted effect of over 55% in size
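Treated cells incubate 48 hr (37 C, 5% CO2), are stained 40 min with Hoechst, and nuclear fluorescence is enumerated; a rise in nuclei with high DNA signal marks re-replication.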
MCF10A rereplic: DNA re-replication induction in MCF 10a cells. MCF 10A DNA re-replication, Hoechst nuclear intensity, 48 h. Potency, µM (series often up to 46.1 µM), without a hit: at the highest dose activity, positive = re-replication, actives largely listed as activators. 350,000 compounds, 2.9% hits. AID 624296; further: potency means the concentration at half of the fitted maximal effect; % of control where 0% means no effect; nearly all actives have a fitted effect of over 50% in size
Numbers without * were called inactive; ? = inconclusive; . = not tested or not shown; ! = not confirmed by another sample; [ ] = remark or other dose. Unless noted, the call rests on the fitted dose curve; in most records, active means well fitted curve in the direction sought with a large enough effect; inconclusive means small, poorly fitted or top-dose-only effect, or another doubt; inactive means no such curve, though single readings can be large; an effect the other way counts as inactive or inconclusive.

SMILES | Chronic BCR inh | RORg inh | VP16 counter | Giardia killer | SW480 rerep | MCF10A rereplic
CCC(C)C1NC(=O)C(CCNCS(=O)(=O)O)NC(=O)C(NC(=O)C(CCNCS(=O)(=O)O)NC(=O)C(NC(=O)C(CCNCS(=O)(=O)O)NC(=O)CCCCC(C)C)C(C)O)CCNC(=O)C(C(C)O)NC(=O)C(CCNCS(=O)(=O)O)NC(=O)C(CCNCS(=O)(=O)O)NC(=O)C(C(C)CC)NC1=O (centres undefined) | . | ? | -26% | . | 3% | ?
CO/N=C\CC(=O)Nc1ccc(Cl)c(Cl)c1 | 2% | 8% | 3% | -11 | 18µM* | 16µM*
COC(=O)C1=CN(Cc2ccc(OC)c(OC)c2)C=C(C(=O)OC)C1c1ccc(F)cc1 | ? | ? | 10% | 15 | 21µM* | 18µM*
CC(=O)Nc1ccc(Oc2nc(-c3ccccn3)nc3ccccc23)cc1 | ? | -3% | ? | -2 | ? | 7%
Oc1ccccc1-c1cc(-c2ccc3c(c2)OCCO3)n[nH]1 | ? | 3.2µM* | ? | -18 | -2% | -9%
COc1cc(NC(=O)C2CC(c3ccccc3Cl)=NO2)cc(OC)c1OC (centres undefined) | -10% | ? | 16µM* | 13 | -20% | 2%
CCOc1ccc2c(c1)OC(c1ccccc1)(C(F)(F)F)NC2=O (centres undefined) | 1% | -9% | -5% | -12 | -1% | 12%
Cc1ccc(-c2cc(=O)c3cc(C)ccc3[nH]2)cc1 | ? | 10µM* | 16µM* | ? | 21µM* | ?
O=C(Nc1nn[nH]n1)c1cccc([N+](=O)[O-])c1 | 1% | 5% | -3% | -4 | -1% | 0%
NC(Cc1c[nH]c2ccccc12)C(=O)NCC(=O)O (centres undefined) | . | -18% | -4% | . | . | .
CCOC(=O)CN1C(=O)S/C(=C/c2ccc(OCc3ccc(C(=O)O)cc3)cc2)C1=O | 13% | -11% | -1% | -13 | 0% | 0%
CC(c1ccon1)N(C)C(=O)CCc1nnc(C2(c3ccc(Cl)cc3)CCC2)o1 (centres undefined) | 7% | 20% | -7% | -9 | 4% | 0.58µM*
COc1ccc(S(=O)(=O)n2nc(OC(=O)c3c(-c4ccccc4Cl)noc3C)cc2N)cc1 | ? | 17% | -14% | 11 | -4%[9.22 µM] | 1.6µM*
Clc1cccc(/C=N/Nc2nnc(Cl)c3ccccc23)c1 | ? | 3.2µM* | ? | 6 | 5% | 16%
COc1ccc(S(=O)(=O)N2CCCCCC2)cc1C(=O)N1CCCCC1 | ? | 1.4µM* | ? | 15 | -1% | 2%
O=C(COn1nnc2ccc(C(F)(F)F)cc21)Nc1nnc(-c2ccccc2)o1 | 0% | 7.1µM* | 4.5µM* | 2 | -3% | ?
CCCCC(=O)Nc1cccc(-c2nc3ncccc3o2)c1 | 0% | 33%[10 µM] | 1% | 4 | -8% | 13%
Nc1c(N(Cc2ccccc2)C(=O)COc2ccc([N+](=O)[O-])cc2)c(=O)[nH]c(=O)n1Cc1ccccc1 | . | . | . | -16 | ? | ?
CCOc1ccc(NC(=S)N(CCCN2CCCC2)Cc2cccn2Cc2ccc(Cl)cc2)cc1 | ? | 13µM* | -2% | -2 | ? | -1%
Cc1ccc(C)c(NC(=S)Nc2ncccc2C)c1 | ? | 3.5µM* | ? | -9 | 3% | -3%
CC(C)(C)c1ccc(NC(=S)NCc2cccnc2)cc1 | -11% | ? | ? | -4 | -20% | ?
NNC(=O)c1ccc(-c2cccc([N+](=O)[O-])c2)o1 | -26% | 5% | 15% | ? | 0% | -1%
CC1CCN(c2ccc(-c3cccc(NC(=O)C(F)(F)F)c3)nn2)CC1 | ? | ? | 2.8µM* | -84* | -8% | -18%
Cc1ccc(NC(=O)CCCn2c(=O)[nH]c3ccsc3c2=O)cc1 | 9% | 1% | -1% | 5 | -7% | -6%
COc1ccc(C/C(C)=N/NC(=S)Nc2ccc(C(C)C)cc2)cc1 | -1% | 4.5µM* | ? | -3 | 1% | -1%
SMILES | Chronic BCR inh | RORg inh | VP16 counter | Giardia killer | SW480 rerep | MCF10A rereplic
CCS(=O)(=O)N1CCC(C(=O)Nc2ccc(C(C)=O)cc2)CC1 | -2% | 0% | 0% | 9 | -18% | -2%
COc1cc(Cl)c([C@@H]2C[C@H]3CN(c4ccccc4)C(=O)[C@]34CCCN24)cc1OC | 3% | -4% | -20% | 34 | -18% | 7%
O=C(Nc1ccc(Br)c(C(F)(F)F)c1)c1ccc(C(F)(F)F)cc1 | ? | ? | ? | -18 | ? | 15µM*
COCc1cccc(N2C(=O)CC(C3C=C(C)C4C(=O)N(c5cccc(COC)c5)C(=O)C4C3)C2=O)c1 (centres undefined) | ? | -24% | 8% | -11 | -20% | -1%
O=C(Nc1ccc(C(=O)N2CCCCC2)cc1)C1CCC1 | . | . | . | 9 | -9% | -14%
N#C/C(=C/c1cccs1)c1nc2ccccc2[nH]1 | ? | ? | -21% | 2 | 20% | ?
CN(C)c1ccc(-c2nc3ccccc3c(=O)[nH]2)cc1 | ? | 5.6µM* | ? | ? | 9% | 22%
O=C(C=Cc1ccccc1)CC(c1ccccc1)N1CCOCC1 (centres undefined) | . | . | . | -19 | 3.7µM* | 3.7µM*
CCN(CC)S(=O)(=O)c1ccc2c(c1)[nH]c(=S)n2CC | ? | 6.3µM* | -23% | -8 | -4% | 14%
COCCCn1c(=O)/c(=C\c2ccccc2OC(C)C)s/c1=C(/C#N)C(=O)Nc1ccc(C(=O)O)cc1 | ? | 44% | -27% | 0 | ? | 26µM*
COc1ccc(/C=N/Nc2nc3ccccc3o2)cc1O | ? | 11µM* | ? | -16 | -3% | 8%
Cc1nc2ccccc2c2c(N)cccc12 | . | . | . | 15 | -5% | -4%
O=C(N/N=C/c1cn(-c2ccccc2)nc1-c1cccnc1)c1ccccc1 | ? | 5.6µM* | -2% | 0 | ? | 12µM*
C=CCOc1ccc(/C=C2\SC(=S)N(NS(=O)(=O)c3ccc(C)cc3)C2=O)cc1 | -2% | 16% | 4% | 0 | -3% | -1%
CCCOc1ccc(C(=O)c2nc3c(n2O)CCCCC3)cc1 | 0% | 14% | 20µM* | 9 | 0% | 0%
O=C(NC(=S)Nc1ccc(N2CCOCC2)cc1)c1cccc([N+](=O)[O-])c1 | 0% | 2.2µM* | 2.8µM* | -6 | -1% | 4%
Cn1cccc1/C=N\NC(=O)c1cncc(Br)c1 | ? | 13µM* | ? | -29 | ? | ?
Cc1cc(C(=O)CCC(=O)N2CCN(S(=O)(=O)c3ccccc3)CC2)c(C)s1 | 4% | . | . | -8 | 1% | 8%
CS(=O)(=O)c1ccccc1C(=O)Nc1ccc(S(=O)(=O)N2CCCC2)cc1 | 2% | . | . | 19 | 2% | 2%
Cc1noc(C)c1CSCC(=O)Nc1ccc(S(=O)(=O)C(F)F)cc1 | -4% | . | . | 7 | -81% | -14%
CCOc1ccccc1NC(=S)NCCc1ccccc1 | 2% | 1.3µM* | 5µM* | -4 | 0% | 5%
